Test results reported in PubChem BioAssay (NCATS).
Inconclusive results are not listed. Entries that show only a call come without a potency. Active and inactive are the calls of the source. Unless noted, calls follow the shape of the dose curve; as a rule, active = well fitted curve in the direction sought with a large enough effect; inconclusive = small, poorly fitted or top-dose-only effect, or another doubt; inactive = no such curve, though single readings can be large; an effect the other way counts as inactive or inconclusive.

Experiments:
[1] = qHTS for differential inhibitors of proliferation of Plasmodium falciparum line HB3 (AID 1886); conditions: Potency: Plasmodium falciparum HB3 proliferation inhibition;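 also: parasites grown with compound for 72 h before SYBR Green readout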; also: potency is read from the fitted curve at half-maximal effect
[2] = target: Ferritin light chain (Equus caballus) (UniProt P02791); experiment: qHTS Validation Assay for Identification of Novel General Anesthetics (AID 2323); also: series mostly up to about 77 µM
Sequence of Ferritin light chain (Equus caballus) (P02791 2-175 limits assumed): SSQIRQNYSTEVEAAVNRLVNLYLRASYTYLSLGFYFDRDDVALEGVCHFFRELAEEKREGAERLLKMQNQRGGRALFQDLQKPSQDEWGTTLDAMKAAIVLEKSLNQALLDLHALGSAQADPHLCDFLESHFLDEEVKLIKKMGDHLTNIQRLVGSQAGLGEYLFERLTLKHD
In short: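 Apoferritin from horse spleen (10 uM) was mixed with 1-aminoanthracene at 50% saturation in PBS, then compounds were added. After 10 min at room temperature, fluorescence was read (ex 380 nm, em 535 nm) and normalized to free-probe and complex controls.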

[3] = target: ATP-dependent DNA helicase Q1 (Homo sapiens) (UniProt P46063); experiment: qHTS Validation Assay for Inhibitors of RecQ-Like Dna Helicase 1 (RECQ1) (AID 2353)
Sequence of ATP-dependent DNA helicase Q1 (Homo sapiens) (P46063 whole entry, looked up): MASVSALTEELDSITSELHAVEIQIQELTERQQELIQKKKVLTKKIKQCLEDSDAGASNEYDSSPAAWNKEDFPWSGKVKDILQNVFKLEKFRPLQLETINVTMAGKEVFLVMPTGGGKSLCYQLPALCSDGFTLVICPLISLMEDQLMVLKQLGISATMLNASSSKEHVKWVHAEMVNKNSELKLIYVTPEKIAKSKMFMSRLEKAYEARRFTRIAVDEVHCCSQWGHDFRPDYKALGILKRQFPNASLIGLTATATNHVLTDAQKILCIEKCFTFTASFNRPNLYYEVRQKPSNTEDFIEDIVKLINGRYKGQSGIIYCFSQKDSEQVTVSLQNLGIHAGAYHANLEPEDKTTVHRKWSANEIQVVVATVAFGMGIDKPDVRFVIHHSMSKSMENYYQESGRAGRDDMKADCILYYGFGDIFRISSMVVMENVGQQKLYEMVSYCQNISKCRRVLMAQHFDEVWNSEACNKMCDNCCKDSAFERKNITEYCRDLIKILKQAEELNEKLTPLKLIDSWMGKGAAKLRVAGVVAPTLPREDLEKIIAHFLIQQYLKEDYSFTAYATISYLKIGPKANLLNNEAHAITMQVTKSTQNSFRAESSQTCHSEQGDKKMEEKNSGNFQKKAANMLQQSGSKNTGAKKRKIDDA
In short: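 50 nM RECQ1T1 preincubated 15 min with compound in Tris pH 8.0 buffer with MgCl2, DTT, Tween-20 and 2.5 ug/ml poly(dI-dC); started with 200 nM TAMRA/BHQ-2 forked duplex and 2 mM ATP. Unwinding read as fluorescence (525/598 nm), two reads 2 h apart.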

[4] = Cytometric Cell-Based qHTS for Inhibitors of the mTORC1 Signaling Pathway in MEF (Tsc2-/-, p53-/-) Cells (AID 2660);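 also: Tsc2 and p53 null MEFs carrying empty vector with compound for 24 h; percent of cells above a phospho-rpS6 to PI ratio cutoff in each well; series mostly up to about 38 µM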
In short: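 Cells are plated, treated with compound for 24 hrs at 37 degree Celsius, then fixed, blocked and immunostained for phospho-rpS6 Ser235/236. Propidium iodide counterstain follows. Per-well % positive cells is derived from the PI-normalized phospho-S6 signal.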

[5] = High Content Imaging Cell-Based qHTS for Inhibitors of the mTORC1 Signaling Pathway in MEF (Tsc2-/-, p53-/-) Cells (AID 2666);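 also: percent of cells scored positive for phospho-rpS6 Ser235/236 immunostaining by imaging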
In short: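 Cells were plated, dosed with compound after 24 hrs, and incubated another 24 hrs at 37 degree Celsius. Fixed cells were immunostained for phospho-rpS6 Ser235/236 and counterstained, and the normalized signal was scored as % active cells against rapamycin and DMSO controls.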

[6] = High Content Imaging Cell-Based qHTS for Inhibitors of the mTORC1 Signaling Pathway in MEF Cells (AID 2667); also: potency is read from the fitted curve at half-maximal effect
In short: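 Immunofluorescence for rpS6 phosphorylation in MEFs of Tsc2-/-, p53-/- background rescued with WT Tsc2. Compound exposure lasted 24 hrs. Inhibition was scored against rapamycin-treated control wells.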

[7] = Cytometry Cell-Based qHTS for Inhibitors of the mTORC1 Signaling Pathway in MEF cells (AID 2668); also: potency is read from the fitted curve at half-maximal effect
In short: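 Pathway inhibition in WT Tsc2-rescued Tsc2-/-, p53-/- MEFs is measured as the Alexa-488 phospho-rpS6 to propidium iodide intensity ratio after 24 hrs of compound at 37 degree Celsius. PI-stained cell number gives viability.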

[8] = target: RecQ-like DNA helicase BLM (Homo sapiens) (UniProt P54132); experiment: qHTS Validation Assay for Inhibitors of Bloom's syndrome helicase (BLM) (AID 2364)
Sequence of RecQ-like DNA helicase BLM (Homo sapiens) (P54132 whole entry, looked up): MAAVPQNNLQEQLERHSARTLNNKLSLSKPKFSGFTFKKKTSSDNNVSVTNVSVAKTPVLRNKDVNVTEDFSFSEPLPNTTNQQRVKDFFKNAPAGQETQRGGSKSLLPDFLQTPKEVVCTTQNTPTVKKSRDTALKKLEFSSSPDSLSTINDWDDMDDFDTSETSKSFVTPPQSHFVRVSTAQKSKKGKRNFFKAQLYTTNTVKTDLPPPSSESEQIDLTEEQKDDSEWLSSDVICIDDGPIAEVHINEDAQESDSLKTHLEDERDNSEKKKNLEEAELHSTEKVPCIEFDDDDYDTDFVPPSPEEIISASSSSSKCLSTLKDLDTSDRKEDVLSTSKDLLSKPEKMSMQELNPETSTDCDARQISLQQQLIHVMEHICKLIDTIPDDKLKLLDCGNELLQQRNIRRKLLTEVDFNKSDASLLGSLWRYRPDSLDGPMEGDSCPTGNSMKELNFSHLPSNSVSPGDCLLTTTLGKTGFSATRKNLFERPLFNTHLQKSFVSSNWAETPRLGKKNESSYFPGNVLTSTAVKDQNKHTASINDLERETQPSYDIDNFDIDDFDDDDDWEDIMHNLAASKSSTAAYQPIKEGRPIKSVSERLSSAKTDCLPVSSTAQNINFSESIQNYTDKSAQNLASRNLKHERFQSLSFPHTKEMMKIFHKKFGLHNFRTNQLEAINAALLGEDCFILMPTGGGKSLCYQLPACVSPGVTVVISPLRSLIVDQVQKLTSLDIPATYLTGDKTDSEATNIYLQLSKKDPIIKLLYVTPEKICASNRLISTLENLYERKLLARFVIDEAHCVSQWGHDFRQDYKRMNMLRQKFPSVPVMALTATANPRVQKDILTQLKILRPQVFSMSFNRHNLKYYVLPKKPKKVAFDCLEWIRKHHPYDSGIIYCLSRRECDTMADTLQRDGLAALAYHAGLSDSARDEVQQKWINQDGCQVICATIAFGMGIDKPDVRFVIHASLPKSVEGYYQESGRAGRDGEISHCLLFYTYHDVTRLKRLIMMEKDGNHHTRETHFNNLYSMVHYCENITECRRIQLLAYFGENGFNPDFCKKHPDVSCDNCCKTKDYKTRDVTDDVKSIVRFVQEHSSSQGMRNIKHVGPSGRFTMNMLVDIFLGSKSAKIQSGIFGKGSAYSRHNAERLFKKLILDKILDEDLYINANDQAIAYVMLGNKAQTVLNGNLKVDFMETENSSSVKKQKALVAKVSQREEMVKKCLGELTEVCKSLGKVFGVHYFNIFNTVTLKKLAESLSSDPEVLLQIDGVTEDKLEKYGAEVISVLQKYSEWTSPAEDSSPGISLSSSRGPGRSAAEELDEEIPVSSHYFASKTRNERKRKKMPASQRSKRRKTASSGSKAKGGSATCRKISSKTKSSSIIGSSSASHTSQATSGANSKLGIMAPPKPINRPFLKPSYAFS
In short: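 Forked 20-bp duplex substrate (200 nM, TAMRA/BHQ-2) plus 2 mM ATP added after 15 min compound preincubation with 50 nM enzyme, pH 8.0, poly(dI-dC) 2.5 ug/ml. Strand separation followed by fluorescence (525/598 nm) over 2 h, normalized to enzyme-free and DMSO controls.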

[9] = qHTS Assay for Modulators of Human Peripheral Myelin Protein 22 (PMP22) Expression/Activity (AID 1967; active = well fitted curve in the direction sought with a large enough effect in the signal ratio; the % refers to the signal ratio)
In short: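 Quantitative HTS in a mouse Schwann cell line expressing dual click beetle luciferases: Pmp22 promoter (green) and control EF-alpha promoter (red). After 24h treatment, corrected green/red signal ratio gave %Activity relative to untreated cells.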

[10] = qHTS Assay for Identification of Small Molecule Inducers of Hypoxia Response (AID 2120; active = well fitted curve in the direction sought with a large enough effect in the signal ratio, with a control signal flat, not every such curve was filed as active; the % refers to the signal ratio)
In short: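 HRE-beta-lactamase reporter in CellSensor HRE-bla ME-180 cells, 2500 cells/well in Opti-MEM with 0.5% dialyzed FBS; compounds tested as titration series, 17 h at 37 degrees C. CCF4 substrate 2.5 h at room temperature; AC50 from 460/530 nm ratio.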

SMILES	Potency [1]	outcome [2]	Potency [3]	outcome [4]	Potency [5]	Potency [6]	Potency [7]	Potency [8]	outcome [9]	outcome [10]
CN(C)CCOC(=O)COc1ccc(Cl)cc1	inactive	inactive	inactive	inactive	inactive	inactive	inactive			
NC(N)=NC(=O)Cc1c(Cl)cccc1Cl	1.41 µM (active)	inactive	inactive	inactive	inactive	inactive	inactive			
C[N+](C)(C)CCOC(=O)CCC(=O)OCC[N+](C)(C)C	inactive	inactive	inactive	inactive	inactive	inactive	inactive			
Cc1nnc(SCC2=C(C(=O)O)N3C(=O)[C@@H](NC(=O)Cn4cnnn4)[C@H]3SC2)s1	inactive	inactive	inactive	inactive	inactive	inactive	inactive			
O=C1CC2(CCCC2)CC(=O)N1CCCCN1CCN(c2ncccn2)CC1	inactive	inactive		inactive	inactive	inactive	inactive	inactive		
Cc1nc2c([nH]1)c(=O)n(C)c(=O)n2Cc1ccco1	inactive	inactive	inactive	inactive	inactive	inactive	inactive			
CCNC(=O)N1CCN(CCCC(c2ccc(F)cc2)c2ccc(F)cc2)CC1	1.12 µM (active)	inactive	inactive	inactive	inactive	inactive				
CN(C)CC[C@@H](c1ccc(Br)cc1)c1ccccn1	inactive	inactive		inactive	inactive	inactive	inactive	inactive		
CCCN(CCC)C(=O)C(CCC(=O)O)NC(=O)c1ccccc1 (stereo unspecified)	inactive	inactive		inactive	inactive	inactive	inactive	inactive		
CCN(CC)CCNC(=O)c1ccc(NC(C)=O)cc1	inactive	inactive	inactive	inactive	inactive	inactive	inactive			
c1cnc(N2CCN(Cc3ccc4c(c3)OCO4)CC2)nc1	inactive	inactive	inactive	inactive	inactive	inactive	inactive	inactive		
CC(=O)Nc1nnc(S(N)(=O)=O)s1	inactive	inactive	inactive	inactive	inactive	inactive	inactive			
CC(=O)Oc1cc(C(C)C)c(OCCN(C)C)cc1C	inactive	inactive	inactive	inactive	inactive	inactive	inactive			
COCCc1ccc(OCC(O)CNC(C)C)cc1 (stereo unspecified)	inactive	inactive	inactive	inactive	inactive	inactive	inactive			
O=C(O)CN(CCOCCOCCN(CC(=O)O)CC(=O)O)CC(=O)O	inactive	inactive	inactive	inactive	inactive	inactive	inactive			
CC[N+](C)(C)c1cccc(O)c1	inactive	inactive	inactive	inactive	inactive	inactive	inactive			
CO[C@@]1(NC(=O)CSCC#N)C(=O)N2C(C(=O)O)=C(CSc3nnnn3C)CS[C@@H]21	inactive	inactive	inactive	inactive	inactive	inactive	inactive			
CCCCNc1c(C(=O)OCC)c(C)nc2c1cnn2CC	12.6 µM (active)	inactive	inactive	inactive	inactive	inactive	inactive			
CCCN(CCC)CCc1cccc2c1CC(=O)N2	inactive	inactive	inactive	inactive	inactive	inactive	inactive			
CN(C)C/C=C(/c1ccc(Br)cc1)c1cccnc1		inactive	inactive	inactive	inactive	inactive	inactive	inactive		
C[N+](C)(C)CCOC(N)=O	inactive	inactive		inactive	inactive	inactive	inactive			
O=C(CCCN1CCC(O)(c2cccc(C(F)(F)F)c2)CC1)c1ccc(F)cc1	10 µM (active)		inactive	inactive	inactive		13.1 µM (active)	inactive		
OCCN1CCN(CC/C=C2/c3ccccc3Sc3ccc(C(F)(F)F)cc32)CC1	5.01 µM (active)	inactive				inactive		inactive		

SMILES	Potency [1]	outcome [2]	Potency [3]	outcome [4]	Potency [5]	Potency [6]	Potency [7]	Potency [8]	outcome [9]	outcome [10]
COc1cc(Cc2cnc(N)nc2N)cc(OC)c1OC		inactive		inactive	inactive	inactive	inactive		inactive	
COCCOC(=O)C1=C(C)NC(C)=C(C(=O)OC(C)C)C1c1cccc([N+](=O)[O-])c1 (stereo unspecified)	8.91 µM (active)		inactive	inactive	inactive	inactive	inactive			
CN(C)CCN(Cc1cccs1)c1ccccn1	inactive		inactive	inactive	inactive	inactive	inactive	inactive		
NC/C=C/C(=O)O	inactive	inactive		inactive	inactive	inactive	inactive			
NC(=Nc1ccccc1)Nc1ccccc1										inactive
CNCCCN1c2ccccc2CCc2ccccc21		inactive	inactive	inactive	inactive			inactive		
Nc1ncn([C@@H]2O[C@H](CO)[C@@H](O)[C@H]2O)c(=O)n1	inactive	inactive			inactive					
C[n+]1cc2c3c(ccc2c2ccc4cc5c(cc4c21)OCO5)OCO3	3.16 µM (active)	inactive			inactive	inactive	inactive			
CCc1c(C)[nH]c2c1C(=O)C(CN1CCOCC1)CC2 (stereo unspecified)	inactive	inactive		inactive	inactive	inactive	inactive			
CC1=C(C)C(=O)C(CCCCC#CCCCC#CCO)=C(C)C1=O	8.91 µM (active)		inactive	inactive	inactive					
Fc1ccc(C(c2ccc(F)cc2)N2CCN(C/C=C/c3ccccc3)CC2)cc1	10 µM (active)	inactive		inactive	inactive	inactive	inactive			
COC(=O)[C@H]1[C@H]2C[C@@H]3c4[nH]c5cc(OC)ccc5c4CCN3C[C@H]2C[C@@H](OC(=O)c2cc(OC)c(OC)c(OC)c2)[C@@H]1OC	1.26 µM (active)	inactive		inactive	inactive	inactive	inactive			
NC(=O)c1ncn([C@@H]2O[C@H](CO)[C@@H](O)[C@H]2O)c1O	inactive	inactive		inactive	inactive	inactive	inactive			
COCC(=O)O[C@]1(CCN(C)CCCc2nc3ccccc3[nH]2)CCc2cc(F)ccc2[C@@H]1C(C)C	5.01 µM (active)					10.4 µM (active)		inactive		
CN(C)CCCN1c2ccccc2Sc2ccc(C(F)(F)F)cc21	10 µM (active)	inactive		inactive	inactive					
CCCC(C(=O)OCCN(CC)CC)(c1ccccc1)c1ccccc1	2.51 µM (active)	inactive		inactive	inactive	inactive				
CCOC(=O)C1=C(C)NC(C)=C(C(=O)OC)C1c1cccc([N+](=O)[O-])c1 (stereo unspecified)	11.2 µM (active)			inactive	inactive					
CN1CCN(C2=Nc3ccccc3Oc3ccc(Cl)cc32)CC1	10 µM (active)		inactive	inactive	inactive	inactive	inactive			
CCCCOCCOCCOCc1cc2c(cc1CCC)OCO2										inactive
CCOC(=O)C1=C(C)NC(C)=C(C(=O)OC)C1c1cccc(Cl)c1Cl (stereo unspecified)	12.6 µM (active)		inactive	inactive	inactive	inactive				
c1cc(CN2CCCCC2)cc(OCCCNc2nc3ccccc3s2)c1	11.2 µM (active)		inactive	inactive	inactive		16.5 µM (active)	inactive		
CCN1CCc2nc(N)oc2CC1	inactive	inactive		inactive	inactive	inactive	inactive			
Cc1cc(C)c(/C=C2\C(=O)Nc3ccccc32)[nH]1	inactive	inactive		inactive	inactive	inactive				

SMILES	Potency [1]	outcome [2]	Potency [3]	outcome [4]	Potency [5]	Potency [6]	Potency [7]	Potency [8]	outcome [9]	outcome [10]
O=C(CCNNC(=O)c1ccncc1)NCc1ccccc1		inactive	inactive	inactive	inactive	inactive	inactive	inactive	inactive	
COc1cc2c(cc1OC)-c1cc(=Nc3c(C)cc(C)cc3C)n(C)c(=O)n1CC2	3.55 µM (active)			inactive	inactive	inactive	inactive			
CN/C(=C\[N+](=O)[O-])NCCSCc1ccc(CN(C)C)o1		inactive		inactive	inactive	inactive	inactive		inactive	
CCc1cccc(N(C)C(N)=Nc2cccc3ccccc23)c1	11.2 µM (active)		inactive	inactive	inactive			inactive		
NCCCNCCSP(=O)(O)O	inactive	inactive		inactive	inactive	inactive	inactive			
CCN(CC)CCNC(=O)c1cc(S(C)(=O)=O)ccc1OC	inactive	inactive		inactive	inactive	inactive	inactive			
Nc1nc(N)c2nc(-c3ccccc3)c(N)nc2n1	12.6 µM (active)			inactive	inactive	inactive		inactive		
NC(Cc1ccc(Cl)cc1)C(=O)O (stereo unspecified)	inactive	inactive		inactive	inactive	inactive	inactive			
Cc1nc2sccn2c(=O)c1CCN1CCC(=C(c2ccc(F)cc2)c2ccc(F)cc2)CC1	11.2 µM (active)	inactive		inactive	inactive		11.7 µM (active)			
CCn1nc(C(=O)O)c(=O)c2cc3c(cc21)OCO3		inactive		inactive	inactive	inactive	inactive			
NC(=O)c1cn(Cc2c(F)cccc2F)nn1				inactive	inactive	inactive	inactive			
C[C@@H](O)[C@H]1C(=O)N2C(C(=O)O)=C(SCCN=CN)C[C@H]12				inactive	inactive	inactive	inactive			
CCOC(=O)c1cnc2c(cnn2CC)c1NN=C(C)C		inactive		inactive	inactive	inactive	inactive			
Brc1c(NC2=NCCN2)ccc2nccnc12			inactive	inactive	inactive	inactive	inactive			
CN(C(=O)CCCOc1ccc2[nH]c(=O)ccc2c1)C1CCCCC1		inactive	inactive	inactive	inactive	inactive	inactive			
CCN(CC)CCOCCOC(=O)C1(c2ccccc2)CCCC1		inactive		inactive	inactive	inactive	inactive	inactive		
CCCCCCCC/C=C\CCCCCCCC(=O)NCc1ccc(O)c(OC)c1				inactive	inactive					
CSc1ccc(C(=O)c2[nH]c(=O)[nH]c2C)cc1		inactive	inactive	inactive	inactive	inactive	inactive			
Cc1scc2c1N(C(=O)CN1CCN(C)CC1)c1ccccc1NC2=O		inactive	inactive	inactive	inactive	inactive	inactive	inactive		
COCCCC/C(=N\OCCN)c1ccc(C(F)(F)F)cc1			inactive	inactive	inactive	inactive	inactive			
CCn1cc(C(=O)O)c(=O)c2cc3c(cc21)OCO3			inactive	inactive	inactive	inactive	inactive	inactive		
Cc1ccc(/C(=C\CN2CCCC2)c2ccccn2)cc1		inactive	inactive	inactive	inactive	inactive	inactive			
